The text below walks through data of PubChem BioAssay (Tox21).

Several values for one entry are separate records, joined by “and”; a condition that tells them apart may be missing. Identical values can stand only once. Values without a mark were called inactive. Calls follow the shape of the full dose curve.
% is scaled to controls: 0 for no effect and ±100 for the full control effect.

One assay can be described thus: qHTS assay to identify small molecule agonists of the estrogen related receptor (ERR) signaling pathway from Tox21 library (AID 1224849). Also: nearly all actives have a fitted effect of over 15% in size. Conditions: ERR reporter cell line, ONE-Glo luciferase, 18 h; at 42.5 µM (top of the series). The source says: National Center for Advancing Translational Sciences [NCATS]
NIH Chemical Genomics Center [NCGC]
U.S. Environmental Protection Agency [EPA]
National Institutes of Environmental Health Sciences [NIEHS]
National Toxicology Program [NTP]
Estrogen related receptors (ERRs), the first orphan nuclear receptors discovered, play an important role in the control of cellular energy metabolism. ERRs are required for high-energy production in response to the environmental challenges. ERR-alpha was also identified as an adverse marker for breast cancer progression; ERR-alpha-positive tumors have a poor prognosis. To screen and to identify environmental compounds that perturb the ERR signaling pathways could provide valuable information for potential therapeutic or preventive measures in the treatment of metabolic disease. For identifying ERR agonists, ERR cell line (provided by NTP) has been used to screen Tox21 10K library.
The ERR cells were dispensed at 2,000 cells/5 ul/well in 1536-well white plates using a Multidrop dispenser. After the assay plates were incubated at a 37 C/5% CO2 incubator for 6 hours, 23 nL of compounds dissolved in DMSO, positive and negative controls or DMSO only was transferred to the assay plate by a pin tool. The plates were incubated at 37 C for 18 hours. 4 ul/well of One-Glo reagent was added into the assay plates using a Flying Reagent Dispenser. After 30-minute incubation at room temperature, the luminescence intensity in the plates was measured using a ViewLux plate reader.
For orientation: Quantitative high-throughput screening tests each substance at several concentrations.
For the molecule `Oc1ccc(Cl)cc1Sc1cc(Cl)ccc1O`, the activity change, positive = activation was -51.1%. As to `CC(C)(C)CC(C)(C)c1ccc(OCCOCC[N+](C)(C)Cc2ccccc2)cc1`, the activity change, positive = activation was -58.4%.

The same assay, now with this note: ERR reporter cell line, ONE-Glo luciferase, 18 h; at 92.4 µM (top of the series).
On to `Oc1ccc(Cl)cc1Sc1cc(Cl)ccc1O`, for which the activity change, positive = activation was -52%. Same read-out and setting: as for `CC(C)(C)CC(C)(C)c1ccc(OCCOCC[N+](C)(C)Cc2ccccc2)cc1`, the figure is -70.8%.

The assay is the same for the next values; noted with them: ERR reporter cell line, ONE-Glo luciferase, 18 h; at 92.4 µM (top of the series) unless noted.
In the case of `COCCCC/C(=N\OCCN)c1ccc(C(F)(F)F)cc1`, the activity change, positive = activation was -2.43% [at 42.5 µM]. Take `COc1ccc(CN2CCN(C(c3ccc(F)cc3)c3ccc(F)cc3)CC2)c(OC)c1OC`: the activity change, positive = activation was -66.6% [at 42.5 µM]. For `CC(C)(C)C1CCC(CC2=C(O)c3ccccc3C(=O)C2=O)CC1` (stereo not given), the activity change, positive = activation was -24.7% [at 42.5 µM]. Same read-out and setting: with `COc1ccc(-c2ccc3cc(C(=O)O)ccc3c2)cc1C12CC3CC(CC(C3)C1)C2` the figure was -10.4% [at 42.5 µM].

For `CC/C(=C(\c1ccc(O)cc1)c1ccc(OCCN(C)C)cc1)c1ccccc1`, the activity change, positive = activation is -78.4%.

In the case of `CCCC1O[C@@H]2C[C@H]3[C@@H]4CCC5=CC(=O)C=C[C@]5(C)[C@H]4[C@@H](O)C[C@]3(C)[C@]2(C(=O)CO)O1` (stereo not given in full), the activity change, positive = activation was -61.9% and -49.1%. As to `O=C(OCC(COC(=O)c1ccccc1)(COC(=O)c1ccccc1)COC(=O)c1ccccc1)c1ccccc1`, the activity change, positive = activation was 9.84%.

Take `NC(=O)N1C(=O)C(C(=O)c2cc(Cl)cs2)c2cc(F)c(Cl)cc21` (stereo not given): the activity change, positive = activation was -9.34%. On the same count and under the same terms, as for `O=C(Nc1cccc(Cl)c1)OCC#CCCl`, the figure is -74.2%; as for `CCCCC(CC)COC(=O)c1ccccc1C(=O)O` (stereo not given), -12.5%. Same read-out and setting: with `O=C(N/N=C/c1ccccc1O)c1ccncc1` the figure was -42.8% [at 42.5 µM]. Consider `O=C(OCC1CO1)C1CCCCC1C(=O)OCC1CO1` (stereo not given), for which the activity change, positive = activation was -46.8%. For the molecule `Cc1[nH]cnc1C[C@H]1CCc2c(C)c3ccccc3n2C1=O`, the activity change, positive = activation was -63.7%. `C/C=C(\C)C(=O)OCc1ccccc1`: the activity change, positive = activation is 5.16%. Same read-out and setting: with `Cc1cc2c(cc1C(F)(F)F)N(C(=O)Nc1ccc(Oc3cccnc3C)nc1)CC2` the figure was -42.2%; with `Cc1cc(O)c(C(C)(C)C)cc1Sc1cc(C(C)(C)C)c(O)cc1C`, -80.3%. The same measure, in the same setting: with `CCCCC(CC)CN=C(N)NC(N)=NCCCCCCN=C(N)NC(N)=NCC(CC)CCCC` (stereo not given) the figure was -65.1% [at 42.5 µM]. Consider `CCOc1nc2cccc(C(=O)OC(C)OC(=O)OC3CCCCC3)c2n1Cc1ccc(-c2ccccc2-c2nn[nH]n2)cc1` (stereo not given), for which the activity change, positive = activation was -65.4%. Take `OCc1c[nH]c2ccccc12`: the activity change, positive = activation is -39.5%.

Consider `N#CC1(c2ccc(F)cc2)CCC(=O)CC1`, for which the activity change, positive = activation is 6.11% [at 42.5 µM]. As to `Nc1nc2ccccc2n1Cc1ccc(F)cc1`, the activity change, positive = activation is -28.8% [at 42.5 µM]. For `N/C(=N\N=C\c1ccc(Cl)cc1)N/N=C/c1ccc(Cl)cc1`, the activity change, positive = activation is -44.1% [at 42.5 µM]. On the same count and under the same terms, with `Fc1ccc(C(c2ccc(F)cc2)N2CCN(C/C=C/c3ccccc3)CC2)cc1` the figure was -51.3% [at 42.5 µM]; with `Cc1onc(-c2c(Cl)cccc2Cl)c1C(=O)N[C@@H]1C(=O)N2[C@@H]1SC(C)(C)[C@@H]2C(=O)O`, -4.23% [at 42.5 µM]; with `Cc1ccc(O)c2ncccc12`, -58.3% [at 42.5 µM]. On the same count and under the same terms, with `CC1=C(C(=O)OC(C)C)C(c2cccc([N+](=O)[O-])c2)C(C(=O)OC2CN(C(c3ccccc3)c3ccccc3)C2)=C(N)N1` (stereo not given) the figure was -68.1% [at 42.5 µM]; with `CCc1cc(Cc2cc(CC)c(N)c(CC)c2)cc(CC)c1N`, -60.8%.

On to `O=C(Oc1cccc2cccnc12)c1ccccc1`, for which the activity change, positive = activation was -60.1% [at 42.5 µM]. The same measure, in the same setting: as for `O=C(NO)C1(NS(=O)(=O)c2ccc(Oc3ccc(F)cc3)cc2)CCOCC1`, the figure is -35.1%. Same read-out and setting: with `CCCCCCCCCCCCCCCCCC[N+](C)(C)C` the figure was -79.1%.

Turning to `Clc1ccc2cc3ccccc3cc2c1`, the activity change, positive = activation is 8.76%.

Take `COc1cc(-c2ccc(N=C=O)c(OC)c2)ccc1N=C=O`: the activity change, positive = activation is -0.106% [at 42.5 µM].

With `O=c1c(-c2ccccc2)c1-c1ccccc1`, the activity change, positive = activation was -61.4% [at 42.5 µM]. Same read-out and setting: as for `O=C(O)c1ccc(Cl)c(Cl)c1`, the figure is -1.94%; as for `CCCCCCCCCCCCCCCCCC[N+](C)(C)Cc1ccccc1`, -81%; as for `CC(C)n1nc(-c2cc3cc(O)ccc3[nH]2)c2c(N)ncnc21`, -55.4% [at 42.5 µM].
